Most compounds without a hit are left out; they make up all but 3.7% or so of the library.
GLP1R inv ag: qHTS of GLP-1 Receptor Inverse Agonists (Inhibition Mode) | 410,000 compounds, 1.6% hits | Glucagon-like peptide 1 receptor (Homo sapiens), P43220 | AID 624417, 2012 | HEK293 GLP-1R CRE-luciferase, luminescence, 24 h; GLP-1R form is constitutively active | Potency, µM (highest dose often 38.3 µM), for inactives: at the highest dose activity change, negative = inhibition, usual class: inhibitors; further: on the % scale 0 is the no-effect control and ±100 the full control effect; nearly all actives have a fitted effect of over 55% in size
Target sequence (P43220 whole entry, looked up): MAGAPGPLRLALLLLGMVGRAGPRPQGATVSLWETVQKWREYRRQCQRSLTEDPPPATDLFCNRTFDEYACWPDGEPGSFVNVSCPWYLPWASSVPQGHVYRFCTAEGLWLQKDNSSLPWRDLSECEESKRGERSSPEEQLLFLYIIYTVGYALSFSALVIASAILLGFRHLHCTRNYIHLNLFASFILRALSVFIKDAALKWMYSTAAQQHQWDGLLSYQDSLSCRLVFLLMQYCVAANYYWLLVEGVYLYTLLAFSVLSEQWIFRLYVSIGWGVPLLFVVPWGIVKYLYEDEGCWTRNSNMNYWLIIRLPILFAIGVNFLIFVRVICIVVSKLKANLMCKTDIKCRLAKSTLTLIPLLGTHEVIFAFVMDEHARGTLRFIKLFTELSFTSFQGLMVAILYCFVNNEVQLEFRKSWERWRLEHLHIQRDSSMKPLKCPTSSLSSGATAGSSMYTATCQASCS
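Constitutively active GLP-1R drives a cAMP-responsive luciferase in stably transfected HEK293 cells; test compounds are added after overnight (12 h) attachment and left 24 hr, and signal loss in luminescence marks inhibition.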
GLP-1R agonist: qHTS of GLP-1 Receptor Agonists; Glucagon-like peptide 1 receptor (Homo sapiens), P43220; HEK293 GLP-1R CRE-luciferase, luminescence, 4-6 h; cells express a hypersensitive GLP-1R form; Potency, µM (top dose mostly 45.6 µM), for the others: at the highest dose activation, most hits filed as activators; 380,000 compounds, 0.007% hits; further: % of control where 0% means no effect
TGFb SMAD3 inh: qHTS for Inhibitors of TGF-b | HepG2 CAGA-GFP TGF-b/SMAD3 reporter, GFP fluorescence, 18 h; TGF-beta stimulated, 500 pg/mL final | Potency, µM (titrated, usually from 46.1 µM), inactives show top-dose activity, negative = inhibition, actives largely listed as inhibitors | 410,000 compounds, 1.2% hits | AID 588855, 2011; further: on the % scale 0 is the no-effect control and ±100 the full control effect; nearly all actives have a fitted effect of over 65% in size
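Smad-responsive CAGA-GFP expression was quantified in HEPG2 cells exposed to compounds and 500 pg/mL final TGF-beta for 18 h at 37 degrees C; unstimulated wells defined full inhibition.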
HepG2 tox: qHTS for Inhibitors of TGF-b: Cytotox Counterscreen. HepG2 CAGA-GFP viability, ATP luminescence, 18 h. Potency, µM (doses to about 46.1 µM), for inactives: at the top dose activity change, negative = cytotoxicity, actives largely listed as cytotoxic. 410,000 compounds, 0.76% hits. AID 588856, 2011
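CellTiter-Glo luminescence gave cytotoxicity after 18 hours at 37 degrees C. The cells were HepG2 CAGA-GFP in 1% FBS DMEM, stimulated with 500 pg/mL TGF-beta after compound addition. %Activity was normalised to no-cell wells (complete cell-killing) and DMSO (no toxicity), and curves were fitted and classified.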
ATXN viability: Viability Counterscreen for Primary qHTS for Inhibitors of ATXN expression | S2 cells (HEK-293 line with an ATXN2-luciferase reporter) viability, CellTiter-Fluor protease fluorescence, 24 h | Potency, µM (doses to about 56.7 µM), actives largely listed as cytotoxic | 400,000 compounds, 0.49% hits | AID 651635, 2014; further: nearly all actives have a fitted effect of over 40% in size
ATXN2 expr inh: Primary qHTS for Inhibitors of ATXN expression | Potency, µM (doses to about 57 µM), for the others: at the top dose activity change, negative = inhibition, hits mostly inhibitors | 360,000 compounds, 0.72% hits | HEK-293 ATXN2-luciferase reporter, luminescence, 24 h | AID 1745845, 2022; further: on the % scale 0 is the no-effect control and ±100 the full control effect; nearly all actives have a fitted effect of over 55% in size
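ATXN2-luciferase reporter cells (luciferase flanked by upstream and downstream ATXN2 gene portions) were treated 24 h at 37 °C with compounds at up to 57 uM. SteadyGlo luminescence gave expression; GF-AFC fluorescence gave viability.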
* marks the source's active call; other numbers are inactive results; i = inactive; u = inconclusive; x = no result shown. The call rests on the fitted dose curve; in most records, active means well fitted curve in the direction sought with a large enough effect; inconclusive means small, poorly fitted or top-dose-only effect, or another doubt; inactive means no such curve, though single readings can be large; an effect the other way counts as inactive or inconclusive. Potency means the concentration at half of the fitted maximal effect.

SMILES | GLP1R inv ag | GLP-1R agonist | TGFb SMAD3 inh | HepG2 tox | ATXN viability | ATXN2 expr inh
COCc1c(C(=O)NC2CCCC2)cnn1-c1nccc(-c2cccs2)n1 | x | x | x | x | i | x
Cc1cc(C)n(-c2cccc(C(=O)NCC3Cc4cc(Cl)cc(-c5cnccn5)c4O3)c2)n1 (stereo not drawn) | x | x | x | x | i | x
CC(=O)c1ccc(N2CCN(C(=O)c3ccc(Cn4c(=O)[nH]c5ccccc5c4=O)cc3)CC2)cc1 | -4% | x | -2% | -37% | i | 2%
Cc1ccc(S[C@@H](CCN2CC[C@H](C)CCC2=O)c2ccccc2)cc1 | u | 13% | u | -16% | u | -17%
CCOC(=O)c1c(N)sc(C(=O)Nc2ccc3c(c2)OCO3)c1C | 5.6µM* | -11% | -8% | -46% | i | u
O=C(NCCCN1CCN(c2ccc(F)cc2)CC1)c1ccc2nc(Cc3ccccc3)oc2c1 | u | x | 11µM* | -43% | x | u
Cc1ncsc1CCC(=O)N1CCCC(c2nc(-c3ccncc3)ncc2-c2ccccc2)C1 (stereo not drawn) | x | x | x | x | i | x
Nc1ccc(C(=O)NN2C(=O)[C@H](Cl)C2c2ccc(Cl)cc2)cc1 (stereo partly drawn) | u | -32% | 0% | -88% | 13µM* | u
COc1cc2c(NC3CCN(C)CC3)nc(N3CCCCC3)nc2cc1OCCOCCN(C)C | x | x | -100% | -39% | x | x
CCOc1ccccc1NC(=O)Nc1nnc(N2CCCC(C)C2)s1 (stereo not drawn) | 1% | x | -21% | -18% | x | x
S=C(Nc1cccc(Br)c1)c1ccccc1 | 13µM* | 4% | u | -29% | i | 5%
Nc1ccc(N2CCN(CCCCN3C(=O)C4CCCN4C3=O)CC2)cc1 (stereo not drawn) | -23% | -1% | 0% | -4% | 18µM* | -16%
CCc1ccc(C(=O)Cn2ncc(Cl)c(Cl)c2=O)cc1 | u | -12% | u | -97% | u | u
CC(C)Cc1ccc(C(C)CC2=CCC(CN(C)C)C2=O)cc1 (stereo not drawn) | u | -3% | u | 7.9µM* | x | u
COc1cccc(-n2c(C)nc3c(cnn3-c3ccc(C)c(C)c3)c2=O)c1 | -27% | 6% | u | -37% | i | 7%
C=C1C(=O)OC2C=C(CO)CCC=C(CO)CC(OC(=O)C(C)C)C12 (stereo not drawn) | u | -13% | 16µM* | -88% | u | u
COCc1c(C(=O)N2CCN(C)CC2)cnn1-c1ncc2c(n1)-c1ccccc1CCC2 | x | x | x | x | i | x
COc1ccc(Cl)cc1NC(=O)CSc1nnc2[nH]c(=O)cc(-c3ccccc3)n12 | 10% | x | 4% | 4% | x | x
COc1ccc(C(=O)C2CCN(CC(=O)Nc3cc(C)cc(C)c3)CC2)cc1 | u | 19% | -26% | -20% | i | -30%
CNC(=S)N1N=C(c2ccc(OC)cc2)CC1c1ccccc1Cl (stereo not drawn) | 10µM* | 12% | -2% | 5% | i | -15%
O=C(N/N=C/c1ccc2c(c1)OCO2)c1ccccn1 | u | -1% | 0% | 7.1µM* | i | u
COCCn1c(C)cc(O)c(C(c2ccccc2)N2CCC(C)CC2)c1=O (stereo not drawn) | 28% | x | 21% | 0% | x | x
CN(C)CCCNc1oc(-c2ccc(Cl)cc2)nc1C#N | 5µM* | -11% | 7% | -25% | i | -5%
CCOc1ccc(N(C)S(=O)(=O)c2cc(-c3cc(C)no3)ccc2CC)cc1 | 8.9µM* | -4% | u | -14% | i | u
O=C(CCSc1nc2ccccc2s1)N/N=C/c1c(O)ccc2ccccc12 | u | -3% | -12% | 1% | i | 3.2µM*
SMILES | GLP1R inv ag | GLP-1R agonist | TGFb SMAD3 inh | HepG2 tox | ATXN viability | ATXN2 expr inh
S=C1NC[C@H](CC2CCCCC2)N1CCc1cccc2ccccc12 | 7.9µM* | -4% | u | -32% | u | -33%
Cc1cccc(Cn2c(C(=O)OC(C)C)cc3c2ccn3C)c1 | 5µM* | 0% | 0% | -30% | i | 5%
O=c1[nH]nc(CNc2ccc(C(F)(F)F)cc2)c2ccccc12 | 80% | 25% | -11% | 1% | i | x
CCCCC(=O)OCC(=O)[C@H]1[C@H](C)C[C@H]2[C@@H]3C[C@H](F)C4=CC(=O)C=C[C@]4(C)[C@@]3(F)[C@@H](O)C[C@@]21C | x | x | x | x | i | -14%
CCC1C(=O)NCCN1Cc1ccc2c(c1)CN(Cc1ccc(OC)c(OC)c1)CCO2 (stereo not drawn) | x | x | x | x | i | x
Cc1ccc(C2=CC(c3ccc(Cl)cc3)n3nc(-c4ccc(C)cc4)nc3N2)cc1 (stereo not drawn) | 2.2µM* | x | -26% | -46% | x | -9%
Cc1cccc(NC(=O)CSc2cn(CC(=O)N3CCCCCC3)c3ccccc23)c1 | 8% | x | -19% | -27% | x | x
COc1ccc(CNC(=O)c2ccc(-c3nc(CSc4ccccc4)c(C)o3)cc2)cc1 | 20% | x | u | 10µM* | i | -10%
C[C@H](CO)N1C[C@H](C)[C@@H](CN(C)Cc2ccc(-c3ccccc3)cc2)Oc2c(NS(=O)(=O)c3cn(C)cn3)cccc2C1=O | 4% | -4% | 3.2µM* | 3% | i | 2%
Cc1ccc(-n2nc3c(=O)n(CC(=O)NCCc4ccco4)nc(C)c3c2C)cc1 | u | -3% | 22µM* | -93% | i | 0%
Cc1ccc2c(CN(C)Cc3ccc(Cl)cc3Cl)cc(=O)oc2c1 | 11µM* | 1% | -18% | -12% | i | -24%
COc1cccc(/C=N/NC(=O)Cn2nc(C)c([N+](=O)[O-])c2C)c1O | -17% | -11% | -6% | -33% | u | 16µM*

Assay outcomes deposited in PubChem by National Center for Advancing Translational Sciences (NCATS).
